Assay [1] can be described thus: Cell Proliferation Assay Versus the ED40515 IL2 Independent ATL cell lines (AID 1053194; calls by dose curve). The conditions noted are these: ED40515 IL2-independent ATL cells. In a few lines: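 CellTiter-Glo luminescence, read after 15 min at RT, gave viability of IL-2-free ED40515 cells (1000/well, RPMI plus 5% FBS) following 48 h drug exposure at 37C. Control wells held DMSO or 9.2 uM bortezomib.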

A short description of assay [2]: Cell Proliferation Assay Versus the ED40515 IL2 Dependent ATL cell lines (AID 1053195; calls by dose curve). The conditions noted are these: ED40515 IL2-dependent ATL cells. In outline:
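CellTiter-Glo luminescence (15 min, RT) measured viability after 48 hours at 37C; cells were ED40515 +IL2, 1000/well, in phenol red-free RPMI with 5% FBS. Controls: DMSO and 9.2 uM bortezomib.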

Assay [3] in a line: High-throughput drug toxicity screening in the BPDCN cell line Gen2.2 (AID 1224824; call rule not given here;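 also: cells exposed to compounds for 48 h before reading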). To be noted: Gen2.2 BPDCN cells; at 45.8 µM (top of the series) unless noted. In a few lines: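 Gen2.2, 500 cells/well, phenol red-free RPMI/10% FBS/Pen-Strep; 48 h cpd, 37 °C/5% CO2; CTG lum, 15 min RT. Norm: DMSO = 100%, bortezomib 9.2 uM final = 0%.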
Assay [4] can be described thus: High-throughput drug toxicity screening in the BPDCN cell line Cal-1 (AID 1224825; call rule not given here). The conditions noted are these: Cal-1 BPDCN cell viability, qHTS; at 45.8 µM (top of the series) unless noted. In a few lines: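 Percent activity derived from CellTiter-Glo luminescence, scaling DMSO to 100% and 9.2 uM final bortezomib to 0%. BPDCN Cal-1 cells (500/well, RPMI plus 10% FBS) incubated with compounds 48 hours at 37C before reading.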

Assay [5] in a line: qHTS assay for measurement of the activity of small molecule inhibitors on Zika virus induced Caspase-3 activity in human iPSC derived neural progenitor cells (hNPCs) (AID 1224857). Also: % of control where 0% means no effect; nearly all actives have a fitted effect of over 65% in size. To be noted: hNPCs ZIKV-induced caspase-3/7, Caspase-Glo luminescence, 6 h; series mostly up to 45.7 µM. In outline: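 Pretreat hNPCs with compound 1 h; infect ZIKV 2 FFU/cell; 6 h 37 C, 5% CO2; Caspase-Glo 3/7, 30 min RT; luminescence; normalize to no-virus and virus-only wells.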
(Quantitative high-throughput screening tests each substance at several concentrations.)

Assay [6] can be described thus: qHTS assay for measurement of the activity of small molecule inhibitors on Zika virus induced Caspase-3 activity in human astrocytoma cells (AID 1224859).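 Also: plate controls were ZIKV-infected untreated cells for no effect and uninfected cells for full effect.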 The conditions noted are these: SNB-19 ZIKV-induced caspase-3/7, luminescence, 6 h; series mostly up to 45.7 µM. In a few lines:
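Human SNB-19 astrocytoma cells in RPMI 1640 with 10% FBS receive compound one hour ahead of Zika virus at 2 FFU/cell. After 6 h infection, caspase-3/7 activity is detected by Caspase-Glo luminescence.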

Assay [7] in a line: Identifying Small Molecule Inhibitors of Pancreatic Cancer Stem Cells (SN12C, Spheroid) (AID 1259360). Also: potency is read from the fitted curve at half-maximal effect.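 As to viability (% of control): 100% = DMSO-treated cells and 0% = wells without cells.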 The conditions noted are these: Potency: SN12C spheroid viability; series mostly up to 46.1 µM. In outline:
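Spheroids grown 14 days in stem cell media on hydrogel-coated nonadherent plates; 2D lines seeded directly. Compounds added after 4 h attachment, 48 h at 37C, 5% CO2; CellTiter-Glo luminescence normalized to DMSO (no inhibition) and no-cell wells (full inhibition).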

Assay [8] is described as follows: P-glycoprotein substrates identified in KB-8-5-11 adenocarcinoma cell line, qHTS therapeutic library screen (AID 1346987). Also: nearly all actives have a fitted effect of over 65% in size. Also: potency is read from the fitted curve at half-maximal effect. To be noted: KB-8-5-11 (P-gp overexpressing) viability, CellTiter-Glo, 72 h; series mostly up to 44.5 µM. In a few lines: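 Compounds are pinned in dose-response onto KB-8-5-11 cells (500 cells/well, colchicine-free medium) and left 72 h at 37 degree C. CellTiter-Glo luminescence then yields AC50 values.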

A short description of assay [9]: qHTS Screen of the MIPE 4.0 Collection Against Ewings Sarcoma (RDES) (AID 1259252). Also: nearly all actives have a fitted effect of over 35% in size. Also: potency is read from the fitted curve at half-maximal effect. To be noted: RD-ES Ewing sarcoma viability, CellTiter-Glo, 48 h; series mostly up to 45.8 µM. In outline: (§1)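 Cells plated in serum-containing RPMI (5% FBS) and treated with compound dilutions for 48 h. Readout luminescent viability; normalization relied on vehicle (no inhibition) and media-only columns (full inhibition).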

Assay [10] in a line: qHTS Screen of the MIPE 4.0 Collection Against Ewings Sarcoma (TC71) (AID 1259253). Also: nearly all actives have a fitted effect of over 40% in size. Also: potency is read from the fitted curve at half-maximal effect. The conditions noted are these: TC71 Ewing sarcoma viability, CellTiter-Glo, 48 h; series mostly up to 45.8 µM. In a few lines: as §1
The nature of assay [11]: qHTS Screen of the MIPE 4.0 Collection Against Ewings Sarcoma (EW8) (AID 1259255). Also: nearly all actives have a fitted effect of over 35% in size. Also: potency is read from the fitted curve at half-maximal effect.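 As to viability: 100% = DMSO-treated cells and 0% = medium-only wells without cells.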 To be noted: EW8 Ewing sarcoma viability, CellTiter-Glo, 48 h; series mostly up to 45.8 µM. In a few lines: as §1
Assay [12] is described as follows: qHTS Screen of the MIPE 4.0 Collection Against Ewings Sarcoma (TC32) (AID 1259256). Also: nearly all actives have a fitted effect of over 45% in size. Also: potency is read from the fitted curve at half-maximal effect. To be noted: TC32 Ewing sarcoma viability, CellTiter-Glo, 48 h; series mostly up to 45.8 µM. In outline: as §1
Assay [13] can be described thus: Identifying Small Molecule Inhibitors of Pancreatic Cancer Stem Cells (A278, Adherent) (AID 1259361). Also: nearly all actives have a fitted effect of over 35% in size.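 As to viability (% of control): 100% = DMSO-treated cells and 0% = cell-free media-only wells.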 The conditions noted are these: series mostly up to 46.1 µM. In outline: (§2)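 Pre-formed 14-day tumor spheroids or adherent cells dosed and incubated 48 h, 37C, 5% CO2. Viability assessed by CellTiter-Glo.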
A short description of assay [14]: Identifying Small Molecule Inhibitors of Pancreatic Cancer Stem Cells (Panc1, Adherent) (AID 1259362).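 Also: compound exposure lasted 48 h before the viability read; plate controls were DMSO-treated cells for no effect and cell-free media wells for full effect.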 The conditions noted are these: Potency: viability; series mostly up to 46.1 µM. In outline:
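Cytotoxicity read by CellTiter-Glo luminescence after 48 h compound exposure at 37C; percent activity scaled between DMSO-treated cells and cell-free wells. Spheroid formats used cells pre-formed 14 days in stem cell media on hydrogel.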

Assay [15] is described as follows: Identifying Small Molecule Inhibitors of Pancreatic Cancer Stem Cells (SN12C, Adherent) (AID 1259358).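 Also: cell survival measured after 48 h of compound exposure.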 Also: potency is read from the fitted curve at half-maximal effect. The conditions noted are these: viability/growth inhibition; series mostly up to 46.1 µM. In a few lines: as §2
Assay [16] is described as follows: P-glycoprotein substrates identified in KB-3-1 adenocarcinoma cell line, qHTS therapeutic library screen (AID 1346986). Also: % is scaled to controls: 0 for no effect and ±100 for the full control effect; nearly all actives have a fitted effect of over 60% in size. The conditions noted are these: KB-3-1 parental cells viability, CellTiter-Glo, 72 h; series mostly up to 44.5 µM. In outline:
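Viability read by CellTiter-Glo after 72 h compound exposure in dose-response of KB-3-1 and KB-8-5-11 (P-gp-high) cells. Hits needed AC50 < 10 uM, >50% maximum response and curve class -1.1 to -2.4. Cherry-picks retested ± tariquidar, including pcDNA/MDR-19 HEK-293 pair.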

Values joined by “and” are separate entries in the source; they are usually repeats but may differ in a detail not shown here. Equal values may be shown once. Results filed as inconclusive are left out. Active and inactive are the calls of the source. Unless noted, calls follow the shape of the dose curve; as a rule, active = well fitted curve in the direction sought with a large enough effect; inconclusive = small, poorly fitted or top-dose-only effect, or another doubt; inactive = no such curve, though single readings can be large; an effect the other way counts as inactive or inconclusive.

`CNC(=O)c1ccc(C)c(-n2c(C)cc(OCc3ccc(F)cc3F)c(Br)c2=O)c1`: the results for the Potency in [1], in assay [2] and in assay [7] were 26.4 µM (active), 5.9 µM (active) and 4.69 µM (active), respectively. In addition, the cell viability, % of control (lower = more cytotoxic) in [3] was determined as 140%. In addition, the viability (% of control) in assay [4] was 94.3%. Moreover, the Potency result in assay [5], in assay [6] and in assay [8] was “inactive” each time.

Take `COc1ccc(C2=N[C@H](c3ccc(Cl)cc3)[C@H](c3ccc(Cl)cc3)N2C(=O)N2CCNC(=O)C2)c(OC(C)C)c1`: the Potency in [1] is 33.2 µM (active); in assay [9], 18.7 µM (active); in assay [10], 16.6 µM (active); in assay [11], 5.26 µM (active); in assay [12], 16.6 µM (active). In addition, the cell viability, % of control (lower = more cytotoxic) in [3] came to 4.67%. Besides, the viability (% of control) in assay [4] stood at 4.23%. The Potency result in assay [5], in [7] and in assay [14] was “inactive” each time. In addition, in [13], the IC50 (viability decrease) was 18.7 µM (active).

Consider `Cc1cccc(-c2nn(C(=S)Nc3ccccc3)cc2-c2ccnc3ccccc23)n1`, for which the Potency in assay [1] was 26.4 µM (active); in assay [2], 2.35 µM (active). Also, the cell viability, % of control (lower = more cytotoxic) in [3] worked out at 560%. Also, in assay [4], the viability (% of control) is 91.8%. Besides, the Potency result in assay [5], in [6], in assay [11], in assay [12], in assay [15] and in assay [14] was “inactive” throughout. Also, the Potency result in assay [16] and in assay [8] was “inactive” each time.

As to `C[C@]12CC[C@H](O)CC1=CC[C@@H]1[C@H]2CC[C@]2(C)C(c3cccnc3)=CC[C@H]12`, in assay [1], the Potency is 26.4 µM (active). For the same compound, the cell viability, % of control (lower = more cytotoxic) in [3] was 60.5% [at 23.2 µM]. In assay [4], this compound returned a viability (% of control) of 98.4% [at 23.2 µM]. Further, the Potency result in assay [5], in [6], in assay [9], in [10], in assay [11] and in assay [15] was “inactive” each time. Also, the Potency result in assay [7] and in [8] was “inactive” in each case. In assay [13], the IC50 (viability decrease) entry was “inactive”.

Consider `CC1(C)CNc2cc(NC(=O)c3cccnc3NCc3ccncc3)ccc21`, for which the Potency in assay [1] is 33.2 µM (active); in assay [9], 1.05 µM (active); in assay [11], 23.5 µM (active); in assay [12], 5.26 µM (active). Besides, the cell viability, % of control (lower = more cytotoxic) in assay [3] was 230%. In addition, the viability (% of control) in assay [4] stood at 69.9%. Moreover, the Potency result in assay [5], in [6], in assay [15], in assay [7] and in assay [8] was “inactive” throughout.

Consider `CCCS(=O)(=O)Nc1ccc(F)c(C(=O)c2c[nH]c3ncc(Cl)cc23)c1F`, for which the Potency in assay [1] was 13.2 µM (active); in [9], 14.8 µM (active); in assay [10] it was 18.7 µM (active); in assay [12] it was 16.6 µM (active). Also, the cell viability, % of control (lower = more cytotoxic) in [3] was 113%. The compound further showed a viability (% of control) in assay [4] of 17.1%. Further, the Potency result in [5] and in [6] was “inactive” in each case.

As for `CC1(C)Cc2c(-c3ccccc3)c(-c3ccc(Cl)cc3)c(CC(=O)O)n2C1`, the Potency is 11.8 µM (active) in assay [1], 5.26 µM (active) in assay [2] and 16.6 µM (active) in [10]. The cell viability, % of control (lower = more cytotoxic) in assay [3] came to 71.9%. The compound further came in with a viability (% of control) in assay [4] of 78.3%. In addition, the Potency result in assay [5], in [6], in assay [15] and in assay [7] was “inactive” each time.

Take `Cc1ccc(NC(=O)c2cccc(C(C)(C)C#N)c2)cc1Nc1ccc2ncn(C)c(=O)c2c1`: the Potency in [1] was 26.4 µM (active); in assay [9] it was 14.8 µM (active); in assay [11] it was 14.8 µM (active); in assay [15], 7.43 µM (active); in [8] it was 16.6 µM (active). Further, the cell viability, % of control (lower = more cytotoxic) in [3] turned out to be 8.79%. The compound further gave a viability (% of control) in assay [4] of 14%. Moreover, the Potency result in assay [5] and in [6] was “inactive” each time.

Turning to `Cc1cc(Nc2nc(N[C@@H](C)c3ncc(F)cn3)ncc2Cl)n[nH]1`, the Potency in [1] is 14.8 µM (active); in assay [9] it was 6.62 µM (active); in assay [10], 10.5 µM (active); in assay [11] it was 26.4 µM (active); in [12] it was 16.6 µM (active); in assay [8], 16.6 µM (active) and 1.03 µM (active). For the same compound, the cell viability, % of control (lower = more cytotoxic) in assay [3] was 151%. Moreover, in [4], the viability (% of control) turned out to be 4.1%. The Potency result in assay [5], in assay [6], in assay [15] and in [7] was “inactive” each time. In addition, the IC50 (viability decrease) entry in [13] was “inactive”.
